Assay results taken from PubChem BioAssay (Tox21).
Where “and” joins values, the source holds several entries; their conditions need not be identical. Identical values can stand only once. Records with an inconclusive call do not appear. A number with no mark means an inactive call. Calls of active or inactive are those of the source. Calls follow the shape of the dose curve; as a rule, active = well fitted cell-killing curve with a large enough effect in the repeat runs; inconclusive = weak or mixed curves, or effect the other way; inactive = flat fitted curve, though single readings scatter.

Experiment: qHTS assay to identify small molecule agonists of the sonic hedgehog signaling (Shh) pathway - cell viability counter screen (AID 1259366); also: nearly all actives have a fitted effect of over 50% in size
Details: NIH/3T3 Gli1-Luc viability, CellTiter-Fluor, 24 h; series mostly up to 92.4 µM; viability change, negative = cytotoxic: at the top concentration
Excerpt: National Center for Advancing Translational Sciences [NCATS]
NIH Chemical Genomics Center [NCGC]
U.S. Environmental Protection Agency [EPA]
National Institutes of Environmental Health Sciences [NIEHS]
National Toxicology Program [NTP]
U.S. Food and Drug Administration [FDA]
The sonic hedgehog (Shh) pathway is essential for normal embryonic development. Dysregulation of the Shh pathway can cause severe developmental defects in organs. Therefore chemicals that interfere with the pathway are potential developmental toxicants. A cell line designated 3T3Gli1-Luc (DMB/OARSA/CFSAN/FDA, Laurel, MD), a NIH/3T3 derived clone containing stably integrated Gli1-Luc reporter is used to detect chemical interference of the Shh pathway, by changes in the expression of the firefly Luc gene under the control of the Gli1 transcriptional response element. This cell line was used to screen Tox21 libraries for identifying and prioritizing the potential developmental toxicants that interfere Shh pathway. The cytotoxicity of the compounds was tested in parallel by measuring the cell viability using CellTiter-Fluor assay system (Promega, Madison, WI) in the same wells.
Tox21 Assay Protocol Summary:
3T3 Gli1-Luc cells were dispensed at 2,000 per well in 5uL of culture medium into white solid bottom 1536-well plates (Greiner Bio-One, Monroe, NC) using a Multidrop Combi (Thermo Scientific, Waltham, MA) dispenser. The assay plates were incubated at 37 C and 5% CO2 for 4hr, and then 23nL of compounds dissolved in DMSO and positive control were transferred using a Pintool station (Wako, San Diego, CA). The assay plates were incubated at 37C and 5% CO2 for 24hr. For viability read, after 23hr of compound treatment, 1uL of CellTiter-Fluor reagent (Promega Corporation, Madison, WI) was added to each well of the assay plates using Flying Reagent Dispenser (FRD, Aurora Discovery, San Diego, CA) and incubated the assay plates at 37C for 1hr. The fluorescence signal was quantified using a ViewLux plate reader (Perkin Elmer, Shelton, CT).
% is scaled to controls: 0 for no effect and ±100 for the full control effect; potency is read from the fitted curve at half-maximal effect.

Compound | viability change, negative = cytotoxic | Potency
CCCCCCCCCCCCCCNCCO | 14.3% [at 42.5 µM] | 
CS(C)(=O)=O | -2.22% | 
NC1(c2ccc(-c3nc4ccn5c(=O)[nH]nc5c4cc3-c3ccccc3)cc2)CCC1 |  | 13.3 µM (active)
OCCCc1cccnc1 | -3.69% | 
CC(=O)OC1CCCCC1 | -0.651% | 
CCN(CC)c1cccc(C)c1 | 0.655% | 
C[C@H]1O[C@@H](O[C@H]2[C@@H](O)C[C@H](O[C@H]3[C@@H](O)C[C@H](O[C@H]4CC[C@@]5(C)[C@H](CC[C@@H]6[C@@H]5C[C@@H](O)[C@]5(C)[C@@H](C7=CC(=O)OC7)CC[C@]65O)C4)O[C@@H]3C)O[C@@H]2C)C[C@H](O)[C@@H]1O |  | inactive
CCCCCCCC/C=C\CCCCCCCC(=O)NCc1ccc(O)c(OC)c1 | 12.2% [at 42.5 µM] | 
CC[N+](CC)(CC)Cc1ccccc1 | 11.1% | 
CC(C)=CC1CC(C)CCO1 (stereo not given) | 0.736% | 
C[C@@]12C(=O)OC(=O)[C@]1(C)C1CCC2O1 |  | 1.5 µM (active)
c1cc2c3c(c1)ccc1cccc(c13)C2 | 0.331% | 
CC1=CCC(=O)O1 | 2.01% | 
CC1CCCCN1CCCOC(=O)c1ccc(OC2CCCCC2)cc1 (stereo not given) | -5.76% [at 42.5 µM] | 
CCCCCCS | -1.02% | 
NC(=O)C(=O)N/N=C/c1ccc([N+](=O)[O-])o1 | -14.2% [at 42.5 µM] | 
CN(C)CCOC(c1ccccc1)c1ccccc1 (tested in a mixture with another compound) | -4.89% | 
Cc1occc1SSc1ccoc1C | 4.78% | 
Nc1ncnc2c1ncn2[C@@H]1O[C@H](COP(=O)(O)O)[C@@H](O)[C@H]1O | -6.04% [at 42.5 µM] | 
Cc1oc(-c2ccccc2)nc1CCOc1ccc(C[C@H](Nc2ccccc2C(=O)c2ccccc2)C(=O)O)cc1 |  | 43.3 µM (active)

Compound | viability change, negative = cytotoxic | Potency
C[Si](C)O[Si](C)C | -0.249% | 
COc1cc(C(=O)NS(=O)(=O)c2ccccc2C)ccc1Cc1cn(C)c2ccc(NC(=O)OC3CCCC3)cc12 | -8.34% [at 42.5 µM] | 
CCCCCCCCCCCCCC[n+]1ccccc1 |  | 61.1 µM (active)
CCCCN(C)C | 4.33% | 
CCCOc1sc(C(=O)N2CCC(c3cc(CN)ccc3F)CC2)c(C)c1Br |  | 22.3 µM (active)
CCOC(OCC)C(=O)c1ccccc1 | -1.71% | 
O=C(c1ccccc1)c1cc(Cl)ccc1O | -22.6% | 
CSc1ccc2c(c1)N(CCC1CCCCN1C)c1ccccc1S2 (stereo not given) |  | 15.3 µM (active) and 29.8 µM (active)
O=C(O)c1cccc(Cl)n1 | 8.9% | 
C=CC/C=C/C/C=C/C/C=C/C | 3.5% | 
CN(C)CCCN1c2ccccc2CCc2ccccc21 | -21.2% [at 42.5 µM] | 
C/C=C/C(=O)Oc1c(CCCCCC(C)C)cc([N+](=O)[O-])cc1[N+](=O)[O-] |  | 61.1 µM (active)
CCO[Si](CCCSSSSCCC[Si](OCC)(OCC)OCC)(OCC)OCC | 1.15% | 
Cc1cccc(N(C)C)c1 | 0.151% | 
CN(C)CCCN1c2ccccc2Sc2ccc(C(F)(F)F)cc21 | -28.2% [at 42.5 µM] | 
Cc1ccc(-n2[nH]c(C)c(N=Nc3cccc(-c4cccc(C(=O)O)c4)c3O)c2=O)cc1C | -17.8% [at 42.5 µM] | 
CC1CCCCC1 | 5.95% | 
C[C@]12CC[C@H]3C(=CCc4cc(O)ccc43)[C@@H]1CCC2=O | -11.3% | 
COc1ccccc1C=O | -0.0813% | 
CCCCCCCCCC(=O)N(C)C | 10.1% | 
